Structures are written as SMILES. Where “and” joins values, the source holds several entries; their conditions need not be identical. Identical values can stand only once. Records with an inconclusive call do not appear. Calls of active or inactive are those of the source. Calls come from the whole dose curve; as a rule, active = well fitted inhibition curve with a large enough effect in the signal ratio, with a control signal flat (not every such curve was filed as active); inconclusive = small, poorly fitted or top-dose-only effect, or effect the other way, or a change in a side signal; inactive = no such curve, though single readings can be large or run the other way; the % refers to the signal ratio.
% is set by controls: 0 for no effect and ±100 for the full control effect.

Chain of Retinoic acid receptor RXR-alpha (Homo sapiens) (P19793 whole entry, looked up): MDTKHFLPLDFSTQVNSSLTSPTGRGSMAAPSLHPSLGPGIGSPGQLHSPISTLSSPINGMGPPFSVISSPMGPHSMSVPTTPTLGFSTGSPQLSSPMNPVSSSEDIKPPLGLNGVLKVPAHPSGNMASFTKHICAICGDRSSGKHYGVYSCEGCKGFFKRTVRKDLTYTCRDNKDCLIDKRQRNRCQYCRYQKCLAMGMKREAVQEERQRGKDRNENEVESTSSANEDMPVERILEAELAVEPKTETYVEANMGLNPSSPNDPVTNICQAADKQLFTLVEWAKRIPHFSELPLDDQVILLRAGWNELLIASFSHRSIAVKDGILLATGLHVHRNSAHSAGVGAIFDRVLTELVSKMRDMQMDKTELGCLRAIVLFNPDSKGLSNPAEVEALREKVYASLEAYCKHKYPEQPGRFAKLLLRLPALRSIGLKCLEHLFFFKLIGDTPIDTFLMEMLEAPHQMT

This experiment has as its target Retinoic acid receptor RXR-alpha (Homo sapiens) (UniProt P19793). In words: qHTS assay for small molecule antagonists of retinoid X receptor alpha signaling (AID 588546). To be noted: HEK293T RXRa-UAS-bla, beta-lactamase ratio, antagonist mode. The source says:
NIH Chemical Genomics Center [NCGC] U.S. Environmental Protection Agency [EPA] National Institutes of Environmental Health Sciences [NIEHS] National Toxicology Program [NTP] NCGC Assay Overview The Retinoid X receptor (RXR), a nuclear hormone receptor is expressed in liver, spleen, placenta, epidermis, central nervous system. These receptors are able to form homo and heterodimers with other nuclear receptors and due to this heterodimerizing ability, RXR functions as master regulators producing diverse physiological effects. Three subtypes of RXR exist; alpha, beta and gamma. Retinoid X receptor alpha (RXR-alpha) has potential roles in metabolic signaling pathways, skin alopecia, dermal cysts, cardiac development, insulin sensitization etc. Therefore screening environmental chemicals on RXR-alpha signaling can be used for the studies focused on such therapeutic applications.
NCGC Assay Protocol Summary Using a beta-lactamase reporter-gene under control of Retinoid X receptor--alpha (RXR-alpha) response element, a cell-based assay [GeneBLAzer (RXR-alpha -UAS-bla assay developed by Invitrogen] was used to measure RXR-alpha ligands signaling. GeneBLAzer RXR-alpha -UAS-bla HEK293T cells were used with assay medium containing 2% charcoal-stripped FBS. The assay was performed in clear bottom black Greiner 1536-well plates. Library compounds were measured for their ability to inhibit the reporter gene activity. Compounds were screened in a titration series in 1536-well format. The fluorescence intensity (405 nm excitation, 460/530 nm emission) was measured using an EnVision plate reader. Data was normalized relative to 9-cis-retinoic acid control (500 nM, 100%), and DMSO only wells (basal, 0%). Concentration-response titration points for each compound were fitted to the Hill equation yielding concentrations of half-maximal inhibition (IC50) and maximal response (efficacy) values. qHTS protocol for RXR-alpha beta-lactamase assay in antagonist mode [Step] [Parameter] [Value] [Description] 1. Reagent; 5 uL; 2500 cells/well 2. Incubation; 37 C for 4 hrs 3. Compounds; 23 nL; 0.59 nM to 92 uM 4. Controls (DMSO); 23 nL 5. Agonist (Stimulator); 1uL; 9-cis-retinoic acid at 500 nM and 100 nM final concentrations 6. Incubation; 37 C for 18 hrs 7. Detection reagent; 1 uL of CCF4-dye 8. Incubation; RT for 2 hrs 9. Detection; Fluorescence; Envision plate reader
(In general: In qHTS, concentration-response curves come from the screen itself.)
`CCCCC(CC)C(=O)OCCOCCOCCOC(=O)C(CC)CCCC` (stereo not given): the max response is -7.08% (inactive).

Turning to `CC(C)OC(=O)c1ccccc1C(=O)OC(C)C`, the max response is -1.37% (inactive).

On to `COC(=O)c1ccc(C(=O)OC)cc1`, for which the max response was -16.3% (inactive).

In the case of `Brc1ccc(Oc2ccc(Br)cc2)cc1`, the max response was 3.5% (inactive).

Take `O=S(=O)(O)c1ccc(N=Nc2c(O)ccc3cc(S(=O)(=O)O)ccc23)cc1`: the max response was -6.14% (inactive).

For the molecule `C[Si](C)(Cl)[Si](C)(C)Cl`, the max response was -15.7% (inactive).

As to `CCCCCCCCCCCCCCCCN(C)C`, the max response is -24.8% (inactive).

Turning to `CC(C)=CCC[C@@H](C)[C@H]1CC[C@@]2(C)C3=C(CC[C@]12C)[C@@]1(C)CC[C@H](O)C(C)(C)[C@@H]1CC3`, the max response was 8.2% (inactive).

As for `CCCCN(CCCC)CCCC`, the max response was 2.35% (inactive).

Regarding `CS(=O)(=O)c1ccc(Cl)cc1`, the max response is -18.5% (inactive).

In the case of `COCCO`, the max response was 16.3% (inactive) and -4.97% (inactive).

For `CO[Si](CCCNCCN)(OC)OC`, the max response was 2.04% (inactive).

Turning to `CCCCCCCCCCCCN`, the max response is 5.24% (inactive).

Regarding `COc1cc(Cl)c(OC)cc1N`, the max response is -0.61% (inactive).

As to `COC(=O)c1ccccc1S(=O)(=O)NC(=O)Nc1nc(OC(F)F)cc(OC(F)F)n1`, the max response is -2.35% (inactive).

For the molecule `CNc1nc(=O)n(C2CCC(O)CC2)c(=O)n1C` (stereo not given), the max response is 4.66% (inactive).

Regarding `CCCCCCCC[Si](OCC)(OCC)OCC`, the max response is -6.63% (inactive).

Regarding `CCC/C(=N\OCC)C1=C(O)CC(O)(CC(C)S(=O)(=O)CC)CC1=O` (stereo not given), the max response is 3.08% (inactive).

`CCCCOC(=O)/C=C\C(=O)OCCCC`: the max response was 8.44% (inactive).

Consider `O=C(O)C(Oc1ccc(Cl)cc1)Oc1ccc(Cl)cc1`, for which the max response was -10.5% (inactive).

Take `CC(C)(C)c1n[nH]c(=O)n(N)c1=O`: the max response is -3.59% (inactive).

Regarding `CC1=CC2C3CC(C=C3C)C2C1` (stereo not given), the max response is 3.65% (inactive).

For `CCCCC(CC)COC(C)=O` (stereo not given), the max response is -2.2% (inactive).

On to `O=C(OCC1CCC2OC2C1)C1CCC2OC2C1` (stereo not given), for which the max response was -6.03% (inactive).

As to `CCCC/C=C\CCCCCCCCO`, the max response was -9.15% (inactive).

On to `CCCCCCC(C)(C)S`, for which the max response is 4.42% (inactive).

`NC(=O)Cc1cccc2ccccc12`: the max response is -14.7% (inactive).

With `CCCCC(CC)COP(=O)(O)OCC(CC)CCCC` (stereo not given), the max response is -10.6% (inactive).

Take `CCCCCCCCCCCCCCN(C)C`: the max response was -14.8% (inactive).

In the case of `CC1(C)[C@@H](C=C(Cl)Cl)[C@@H]1C(=O)OCc1cccc(Oc2ccccc2)c1`, the max response was -8.61% (inactive).

Turning to `CCNc1nc(NC(C)CC)nc(OC)n1` (stereo not given), the max response was 7.45% (inactive).

Turning to `CC(C)C(=O)OC(=O)C(C)C`, the max response is -4.54% (inactive).

As for `c1ccc(-c2ccc(-c3ccccc3)cc2)cc1`, the max response was 1.88% (inactive).

With `Nc1c(N=Nc2ccc(S(=O)(=O)CCOS(=O)(=O)O)cc2)c(S(=O)(=O)O)cc2cc(S(=O)(=O)O)c(N=Nc3ccc(S(=O)(=O)CCOS(=O)(=O)O)cc3)c(O)c12`, the max response was -5.5% (inactive).

As to `O=C(OCCOCCOC(=O)c1ccccc1)c1ccccc1`, the max response is 4.89% (inactive).

Take `CC1(C)C(=O)NC(=O)N1CO`: the max response is -4.89% (inactive).

Regarding `CC(C)c1ccc(C(C)C)cc1`, the max response is 9.54% (inactive).

Turning to `O=[N+]([O-])c1ccc(O)cc1C(F)(F)F`, the Potency was 7.94 µM (active).

Regarding `Brc1ccc(Br)c(Br)c1`, the max response was -14.6% (inactive).

For `C=Cc1ccc(P(c2ccccc2)c2ccccc2)cc1`, the max response was 3.02% (inactive).

The values are drawn from PubChem BioAssay (NCATS).
